# Pf growth 48h: P. falciparum growth inhibition at 48 hours (one generation); P. falciparum luciferase growth in erythrocytes, 48 h; Potency, µM (doses to about 28.7 µM), for the others: at the highest dose activity change, negative = inhibition, actives largely listed as inhibitors; 310,000 tested, 5.9% active; further: on the % scale 0 is the no-effect control and ±100 the full control effect
#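 Erythrocytes infected with P. falciparum carrying an integrated firefly luciferase reporter (2% hematocrit, 0.1% parasitemia final) were exposed to compounds in RPMI 1640 with 0.5% Albumax at 37 C, 5% CO2. Growth inhibition was scored as reduced luminescence.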
# Sm TGR inh: inhibitors of Schistosoma mansoni thioredoxin glutathione reductase; Potency, µM (highest dose often 114 µM), without a hit: at the top dose activity change, negative = inhibition, usual class: inhibitors; 360,000 tested, 3% active; purified TGR, DTNB reduction, TNB absorbance 405 nm; further: on the % scale 0 is the no-effect control and ±100 the full control effect; nearly all actives have a fitted effect of over 60% in size
#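 First, TGR (20 nM dispensed) and NADPH were mixed with compound. Second, a 15 min room-temperature incubation followed. Third, further NADPH and then DTNB were added to start the reaction. Finally, TNB absorbance was monitored kinetically.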
# Pf growth 96h: inhibits malaria parasite growth, 96 h; P. falciparum luciferase reporter growth, 96 h; Potency, µM (doses to about 28.7 µM), inactives show top-dose activity change, negative = inhibition, usual class: inhibitors; 320,000 tested, 6.9% active; further: on the % scale 0 is the no-effect control and ±100 the full control effect
#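 Infected RBCs, 2% Hct / 0.05% parasitemia final; luciferase-reporter P. falciparum; cpd 96 h, 37 C, 5% CO2; luciferase detection reagent; luminescence.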
# SARS PLP yeast: SARS-CoV PLP inhibition in yeast; S. cerevisiae expressing SARS-CoV PLpro, growth rescue; Potency, µM (doses to about 32.9 µM), without a hit: at the top dose activity, positive = growth rescue, most hits filed as activators; 330,000 tested, 0.19% active; calls by dose curve; further: 0% is about no effect; nearly all actives have a fitted effect of over 55% in size
# Starred values were filed as active, the others as inactive; i = inactive; ? = inconclusive; · = not tested or not shown; [ ] = remark or other dose. This is a sample that favours compounds with a hit; in the whole collection about 12% have one here. Unless noted, the call rests on the fitted dose curve; in most records, active means well fitted curve in the direction sought with a large enough effect; inconclusive means small, poorly fitted or top-dose-only effect, or another doubt; inactive means no such curve, though single readings can be large; an effect the other way counts as inactive or inconclusive. Potency means the concentration at half of the fitted maximal effect.
SMILES,Pf growth 48h,Sm TGR inh,Pf growth 96h,SARS PLP yeast
Nc1cc2ccncc2c2ccccc12,0.12µM*,0%,?,-8%
CCc1ccc(OCC(=O)OC(C)C(=O)Nc2ccc(Cl)cn2)cc1 (stereo not drawn),?,3%,-22%,-7%
O=C(c1ccccc1)c1coc2c1C(=O)c1ccccc1C2=O,?,-28%,-16%,-1%
COc1ccccc1N(C)S(=O)(=O)c1ccc(C(=O)N(C)Cc2ccc(Cl)s2)cc1,12µM*,-3%,?,-1%
O=C(CCNS(=O)(=O)c1ccc(Br)cc1)NCCCSc1ccccc1,?,-4%,?,7%
Cn1c(=O)c2c(SCC(=O)NCc3ccco3)nc(-c3cccc(F)c3)nc2n(C)c1=O,·,0%,·,·
CCCC(=O)NC(Nc1cccc(C(F)(F)F)c1)C(Cl)(Cl)Cl (stereo not drawn),?,-21%,1.9µM*,-6%
COC(=O)c1c[nH]n2c(=O)c(Cc3ccc(F)cc3Cl)c(C)nc12,-5%,-4%,1.5µM*,-41%
CC(C)(C)c1ccc(C(=O)Nc2ccccc2C(=O)OCc2cc(=O)n3ccsc3n2)cc1,·,5%,·,·
CCN1C(=O)[C@@H]2[C@@H](c3ccc(-c4ccc5c(c4)OCO5)cc3)N3CCCC[C@@]3(C(=O)OC)[C@@H]2C1=O,?,-30%,13µM*,-8%
COc1ccc(CCNC(=O)c2cc(-c3ccc(C)c(C)c3O)n[nH]2)cc1OC,·,-1%,15µM*,9%
COC(=O)c1sccc1NC(=O)CC1NCCNC1=O (stereo not drawn),13%,1%,20%,-2%
COc1ccc(C2c3ccc4ccccc4c3Oc3ncn(CCN4CCOCC4)c(=N)c32)cc1 (stereo not drawn),12µM*,0%,6.6µM*,-29%
COc1ccc(C2=NOC(Cn3nc(C(=O)NCc4cccc(C(F)(F)F)c4)cc3-c3ccccc3)C2)cc1 (stereo not drawn),4.7µM*,0%,4.7µM*,-2%
CCOc1ccccc1C(=O)N(Cc1cccs1)c1ccc(Cl)cc1,·,4%,·,·
CCOc1ccccc1NC(=O)C1CCCN(S(=O)(=O)c2ccc3c(c2)C(C)(C)C(=O)N3C)C1 (stereo not drawn),?,-21%,0%,1%
O=[N+]([O-])c1ccccc1S(=O)(=O)Oc1ccccc1/C=N/n1cnnc1,-20%,-11%,1.9µM*,10%
COc1ccc(N=C(C)C2=C(O)COC2=O)cc1,·,8%[11.4 µM],0.33µM*,7%
O=C1CC(SCc2nc3ccccc3[nH]2)C(=O)N1c1cccc(Cl)c1 (stereo not drawn),·,?,2%,-39%
Cc1cc2oc3c(c(=O)c2cc1C)C1(C(=O)N(C)c2ccccc21)N(CCO)C3=O (stereo not drawn),·,5%,·,·
CC[C@@]12C(=O)N(c3cccc(C)c3)C(=O)N1[C@H](c1ccc(OC)cc1)[C@@H]1C(=O)N(C(C)(C)C)C(=O)[C@@H]12,?,-1%,?,3%
COc1cccc(C2C3=C(N=c4s/c(=C\c5cccc(O)c5)c(=O)n42)c2ccccc2CC3)c1OC (stereo not drawn),2.3µM*,-2%,?,-14%
Cc1c(C#N)c(NC(=O)CCl)n(Cc2ccc(F)cc2)c1C,?,4.5µM*,?,2%
CC(C)=C1C2CCC1C1C(=O)N(c3ccc4c(c3)OCO4)C(=O)C21 (stereo not drawn),-4%,-8%,150%,-2%
C=CCNC(=S)Nc1ccc(C)c(S(=O)(=O)N2CCCCC2)c1,6%,35µM*,39%,-1%
SMILES,Pf growth 48h,Sm TGR inh,Pf growth 96h,SARS PLP yeast
CNC(=O)c1c(C)[nH]c(=S)c(C#N)c1-c1ccco1,-4%,32µM*,-21%,0%
C[C@@H]1CCC(=O)N(CC[C@H](Oc2ccccc2)c2ccccc2)CC1,?,-4%,?,5%
CCC(Oc1ccccc1)C(=O)N(C)CC(=O)N(CC(C)C)c1c(N)n(CC(C)C)c(=O)[nH]c1=O (stereo not drawn),?,-8%,-6%,0%
CCOC(=O)C#CC(CCc1ccccc1)OS(N)(=O)=O (stereo not drawn),?,11µM*,37%,-12%
CC(C)CC1COC(=O)N1 (stereo not drawn),35%,-22%,7%,2%
Cc1cccc(C(=O)N2CCC(=O)N(C(COCc3ccccc3)Cc3ccccc3)CC2)c1 (stereo not drawn),-23%,-8%,13µM*,?
Cc1cccc(N2CCN(C(=O)Cn3nc(C)n4cccc4c3=O)CC2C)c1 (stereo not drawn),14%,3%,43%,6%
Cc1cc(C)n(C(=O)CNC(=O)c2ccc3c(c2)OCCO3)n1,24%,-24%,1.9µM*,-1%
CCc1cc2c(nc1CC)CCN(CC/C(C)=N/OC[C@H]1O[C@H](c3ccccc3)C=C[C@@H]1Oc1ccc(OC)cc1)C2,?,-14%,4.7µM*,-15%
COc1cccc(CNCC(O)(c2ccc(Cl)cc2)c2ccc(Cl)cc2)c1,6.6µM*,0%,1.3µM*,-3%
Cc1ccc(-c2n[nH]c(=S)c3ccccc23)cc1,0%,1%,?,2%
CCOc1ccc(S(=O)(=O)N(C)CCO)cc1-c1nc2c(C(C)(C)C)nn(C)c2c(=O)[nH]1,12µM*,5%,-8%,2%
O=c1c2cc(Br)ccc2[nH]c(=S)n1-c1ccccc1,27%,10%,-20%,0%
C/C(=N\NC(N)=S)C1=CCC2C3CC[C@H]4CC(O)CC[C@]4(C)C3CC[C@]12C (stereo partly drawn),·,-2%,12µM*,-2%
Cc1c(N=C2N=C(NC(=O)c3cccs3)c3ccccc32)c(=O)n(-c2ccccc2)n1C,-23%,2%,15%,1%
CCOC(=O)N1CCC(NC(=O)c2ccc3c(c2)sc2nc(-c4ccccc4)cn23)CC1,1.3µM*,1%,-20%,-8%
O=C1[C@H]2[C@@H](c3ccc(F)cc3)N3C(=O)N(c4ccc(Br)cc4)C(=O)[C@@]3(Cc3ccccc3)[C@H]2C(=O)N1C1CCCCC1,3.3µM*,0%,3.7µM*,9%
Cc1[nH]c2ccccc2c1/C=N/Nc1cccc(C(=O)O)c1,i,45µM*,i,-2%
CCc1nnc(NC(=O)NCN2C(=O)C3C4C=CC(C4)C3C2=O)s1 (stereo not drawn),3%,4%,?,1%
CCOc1ccccc1CNC(=O)c1ccc2c(c1)N(CC)CCS2,?,?,-13%,-6%
CC1CCC/C(=N\NS(=O)(=O)c2ccccc2)C1 (stereo not drawn),38%,?,56%,0%
CCOC(=O)c1sc(NS(=O)(=O)c2ccccc2)nc1C,6%,-28%,?,6%
CN(C)c1ccc(/C=N/NC(=O)C2COc3ccccc3O2)o1 (stereo not drawn),2%,16µM*,-3%,5%
O=C(C1=C[C@H](c2ccccc2)C[C@H](OCCCCO)O1)N1CCOCC1,50%,45µM*,52%,-1%
CCCCCOc1ccc(C(=O)CCC(=O)NNC(=O)c2ccncc2)cc1,61%,-3%,40%,-3%
COc1ccc(-c2nc(C#N)c(NCc3cccnc3)o2)cc1OC,?,3%,10µM*,-4%
CN(C(=O)COc1ccc2ccc(=O)oc2c1)C1CCS(=O)(=O)C1 (stereo not drawn),-2%,?,?,0%
CCCCC(NC(=O)c1ccc(C#N)cc1)C(=O)NCCC (stereo not drawn),21%,2%,38%,2%
COc1ccc(C2CC(c3cccs3)=NN2C(=O)CSC2=NN3CCCC(=O)N=C3S2)cc1 (stereo not drawn),10µM*,-8%,2.6µM*,1%
Cc1nc2ccccc2c(=O)n1NC(=O)COc1ccccc1,1%,19%,·,0%
